What all share (test): NCI-60 one-dose screen, 48 h (100 = growth as untreated, 0 = no growth, -100 = all killed)
What all share (conditions): 10 µM unless noted

Assay [1] concerns RPMI-8226 leukemia.
The subject of assay [2] is OVCAR-8 ovarian.
In assay [3] the test system is OVCAR-4 ovarian.
Assay [4] has as its system SK-OV-3 ovarian.
Assay [5] deals with IGROV1 ovarian.
Assay [6] deals with OVCAR-3 ovarian.
In assay [7] the test system is HS 578T breast.
In assay [8] the test system is NCI/ADR-RES ovarian.
Assay [9] has as its system T-47D breast.
Assay [10] has as its system OVCAR-5 ovarian.

About 83,000 compounds went through this panel and 20% of them were active in at least one assay; those are over-represented in the sample as a whole.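 Note: values are percent growth. 100 is the growth of untreated cells, values between 100 and 0 indicate rising inhibition; between -100 and 0 indicates cell death.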 A number with no mark means an inactive call. Calls of active or inactive are those of the source. Rule for the calls: active = growth percent below 10; inactive = the rest.

As for `COc1ccc(NC(=O)c2sc3nc(C)c(C(C)=O)cc3c2N)cc1`, the growth in [1] is 85.6%; in assay [2], 91.9%; in assay [3] it was 95.7%; in [4], 99.3%; in assay [5], 115%; in assay [6], 109%. For the same molecule, the growth in assay [7] was 105%; in assay [8], 98.9%; in assay [9] it was 82.7%.

As for `COc1ccc(-c2nc(C#N)c(NCC(c3ccco3)N3CCCC3)o2)cc1` (configuration not stated), the growth in [1] is 24.2%; in assay [2], 45.1%; in assay [3], 52.6%; in [4] it was 30.4%; in assay [5], 56.5%; in assay [6] it was 22%. The growth in assay [7] was 39.4%; in [8] it was 10.2%; in assay [9], 51.6%.

`CC(=O)Nc1ccc2c(c1)Cc1cc(F)ccc1-2`: the growth in [1] was 93.6%; in assay [2], 97.5%; in [3], 109%; in [4] it was 106%; in [5], 92.8%; in assay [6], 98.6%. Moreover, the growth in assay [7] is 103%; in [8], 97.5%; in assay [9], 82.8%.

Regarding `CCOc1ccc(C2N(c3cc(OC)c(OC)c(OC)c3)C(=O)C2(F)F)cc1` (configuration not stated), the growth in assay [1] was 14.6%; in assay [2], 43.2%; in assay [3] it was 49.6%; in assay [5] it was 37.8%; in [6], 7.25% (active); in [7] it was 37.4%. Also, the growth was 28.9% in [8] and 70% in [9].

In the case of `S=c1ssnc1-c1cc2ccccc2o1`, the growth was 21.4% in [1]; 86% in [2]; 83.2% in assay [3]; 85.7% in assay [4]; -54% (active) in assay [5]; 80.4% in assay [6]. The growth was 61.9% in assay [7], 78% in [8] and 64.5% in [9].

In the case of `COc1cc(/C=C/C(=O)/C=C/c2cc3ccc(Cl)cc3[nH]c2=O)ccc1O`, the growth in [2] is 6.97% (active); in [10] it was 103%; in assay [3], 68%; in assay [4] it was 105%; in assay [5] it was 40.7%; in [6] it was 42.4%. Further, the growth is 73.8% in assay [7], 41% in assay [8] and 88.8% in assay [9].

Turning to `COc1cc(C(C)c2ccc3c(ccn3C)c2)cc(OC)c1OC` (configuration not stated), the growth is 15.8% in assay [1]; 11.5% in [2]; 37.5% in assay [3]; 17.7% in assay [4]; 18.8% in [5]; -16.4% (active) in assay [6]. Besides, the growth in [7] was 35.1%; in [8], 13%; in assay [9], 57.3%.

`O=C(Nc1nc(-c2ccccc2Cl)cs1)c1cc(-c2ccc(Br)cc2)nc2ccccc12`: the growth is 29% in assay [1]; 43.1% in [2]; 46.6% in [3]; 31.8% in assay [4]; 61.4% in assay [5]; 47% in assay [6]. For the same molecule, the figures for the growth in assay [7], in assay [8] and in assay [9] were 79.6%, 57.2% and 9.58% (active), respectively.

Turning to `C=C(C)[C@@H]1CC[C@]2(C(=O)OCCOCCOCC[P+](c3ccccc3)(c3ccccc3)c3ccccc3)CC[C@]3(C)[C@H](CC[C@@H]4[C@@]5(C)CC[C@H](OC(C)=O)C(C)(C)[C@@H]5CC[C@]43C)[C@@H]12`, the growth was -78.2% (active) in [2]; -86.2% (active) in [10]; -82.1% (active) in assay [3]; -94.5% (active) in assay [4]; -83.9% (active) in [5]; -95.8% (active) in assay [6]. Moreover, the growth in [7] is -48.3% (active); in assay [8], 4.3% (active); in assay [9] it was -76.7% (active).

With `CCO/C=N/S(=O)(=O)c1cc2c(cc1Cl)NC=NS2(=O)=O`, the growth in [2] is 100%; in assay [10], 112%; in assay [3], 117%; in assay [4], 104%; in assay [5], 104%; in assay [6], 105%. Besides, the values for the growth in [7], in assay [8] and in assay [9] were 101%, 109% and 105%, respectively.

Regarding `C#Cc1cccc(Nc2ncnc3ccc(NC(=O)c4ccccc4)cc23)c1`, the growth in assay [2] was 81.1%; in assay [10], 83.4%; in assay [3], 80.4%; in assay [4] it was 75.3%; in assay [5], 33.7%; in assay [6], 66.2%. Also, the growth was 102% in assay [7], 69.8% in assay [8] and 61.4% in [9].

On to `O=C(O)c1ccc(-n2cc(/C=N/Nc3ccc(Cl)cc3Cl)c(-c3ccccc3)n2)cc1`, for which the growth was 98.6% in [2]; 107% in [10]; 87.3% in assay [3]; 89% in [5]; 88.7% in assay [6]; 107% in assay [7]. The growth in assay [8] was 92.3%; in assay [9] it was 70.7%.

Turning to `CC1(C)Cc2c(Br)c(Br)c(Br)c(OCC(O)CN3CCOCC3)c2O1` (configuration not stated), the growth in assay [2] was 88.9%; in assay [10], 99.7%; in [3], 99.5%; in assay [4], 110%; in assay [6], 57%; in [7], 98.1%. The figures for the growth in assay [8] and in assay [9] were 81.2% and 108%, respectively.

In the case of `C=C1C(=O)O[C@H]2[C@H]1CC/C(COC(=O)CCCCCCC(=O)OC/C1=C/CC[C@@]3(C)O[C@H]3[C@H]3OC(=O)C(=C)[C@@H]3CC1)=C\CC[C@@]1(C)O[C@@H]21`, the growth in assay [2] is -18.7% (active); in assay [10], 61%; in assay [3], 42.3%; in assay [4], 94.6%; in assay [6], -3.87% (active); in assay [7], 27.2%. The figures for the growth in assay [8] and in [9] were 46.6% and -18.1% (active), respectively.

Regarding `CCN(CC)c1ccc2c(c1)Oc1nc(N)c(C#N)c(N)c1C2Sc1ccc(OC)cc1` (configuration not stated), the growth was 5.24% (active) in assay [2]; 51.9% in assay [10]; 46.2% in [3]; 34% in assay [4]; -3.83% (active) in assay [5]; -15.1% (active) in assay [6]. Moreover, the results for the growth in assay [7], in assay [8] and in assay [9] were 19.7%, 46.9% and 51.8%, respectively.

For the molecule `COc1ccc(-c2cc(C(=O)N3N=C(c4ccc(N)cc4)CC3c3ccc(OC)cc3)c3cc(OC)ccc3n2)cc1` (configuration not stated), the growth in assay [2] is 22.1%; in assay [10], 103%; in assay [3], 71.9%; in assay [4], 78.3%; in [5], 50.8%; in [6], 22%. Further, the results for the growth in assay [7], in assay [8] and in assay [9] were 45.9%, -8.76% (active) and 43.4%, respectively.

Take `CCc1ccc(OCc2ccccc2C(=O)Nc2ccc3nc(C)cc(N)c3c2)cc1`: the growth is -60.7% (active) in assay [2]; -95.4% (active) in assay [10]; -84.3% (active) in [3]; -97% (active) in assay [4]; -71.5% (active) in assay [5]; -92.4% (active) in assay [6]. Further, the growth is -42% (active) in assay [7], -71.5% (active) in assay [8] and -60% (active) in assay [9].

On to `COC(=O)c1cc2c3c(cc(O)c2[nH]1)N(C(=O)C1Cc2cc(OC)c(OC)c(OC)c2N1)CC3CCl` (configuration not stated), for which the growth in assay [2] is -50.5% (active); in [10], -61.1% (active); in [3], -98.7% (active); in assay [4], -44.9% (active); in assay [5] it was -10.6% (active); in [6] it was -83% (active). Further, the figures for the growth in [7], in [8] and in assay [9] were 1.21% (active), -34.6% (active) and -48.9% (active), respectively.

Regarding `CN(C)C(CNc1oc(-c2cccc3ccccc23)nc1C#N)c1ccco1` (configuration not stated), the growth was 96.4% in assay [2]; 94.6% in assay [10]; 83.2% in assay [3]; 104% in [4]; 96.2% in assay [6]; 89.6% in [7]. For the same molecule, the growth is 94.8% in assay [8] and 72% in [9].

As to `COc1ccc(-n2cc(-c3ccc(Cl)c(Cl)c3)[nH]c2=O)cc1OC`, the growth in assay [2] was 94.6%; in [10], 90%; in [3], 89.9%; in [4] it was 101%; in assay [5], 102%; in assay [6], 111%. In addition, the values for the growth in assay [7], in assay [8] and in assay [9] were 102%, 105% and 92.1%, respectively.

Regarding `CC(=O)Oc1ccc(O)cc1`, the growth is 90% in [2]; 115% in assay [10]; 105% in [3]; 110% in [4]; 107% in assay [5]; 111% in [6]. Also, the growth was 105% in assay [7], 91.6% in [8] and 118% in [9].

For the molecule `CCC1S/C(=N\N=C(/C)c2ccc[nH]2)N(c2ccccc2)C1=O` (configuration not stated), the growth in [2] is 90.2%; in assay [10], 99.3%; in assay [3], 104%; in assay [4] it was 123%; in assay [5] it was -48.7% (active); in assay [6], 89.7%. Further, the growth in [7] was 124%; in assay [8] it was 85.2%; in [9] it was 122%.

In the case of `Nc1cccc(C(=O)Nc2ccc3c(O)c(N=Nc4ccc(N=Nc5ccc(S(=O)(=O)O)cc5)cc4)c(S(=O)(=O)O)cc3c2)c1`, the growth in assay [2] is 107%; in assay [10], 109%; in assay [3], 94.3%; in assay [4], 101%; in [5], 97.8%; in assay [6], 102%. The growth in [7] is 103%; in assay [8] it was 112%; in assay [9] it was 83.8%.

For the molecule `C#Cc1ccccc1NC(=O)c1sc2nc3c(cc2c1N)CCCCCC3`, the growth in assay [2] was 75.7%; in [10] it was 93.1%; in assay [3], -19% (active); in assay [4], 36.9%; in assay [5], 74.5%; in assay [6], 30.9%. The growth in [7] was 8.22% (active); in [8] it was 67.4%; in assay [9] it was 49.7%.

With `COCCOC(=O)COc1ccc(OC)cc1`, the growth is 101% in assay [2]; 104% in assay [10]; 94.2% in assay [3]; 112% in [4]; 101% in assay [5]; 95.4% in assay [6]. The growth in assay [7] was 101%; in assay [8], 104%; in assay [9] it was 120%.

For `O=C1Nc2ccc(Cl)cc2/C1=N/c1nc(-c2ccc(Cl)cc2)cs1`, the growth in assay [2] is 3.67% (active); in [10] it was 26.2%; in assay [3] it was 34.9%; in [4] it was 1.76% (active); in assay [5] it was 16.6%; in assay [6], -13.6% (active). For the same molecule, the growth was 13.7% in [7], 57.7% in [8] and -3.94% (active) in assay [9].

As to `Cc1c(Cl)cccc1NC(=O)c1sc2nc3c(cc2c1N)COCC3`, the growth was 33.6% in [2]; 55.3% in [10]; 60.9% in assay [3]; 45.8% in assay [5]; 17.8% in assay [6]; 40.1% in [7]. The growth in assay [8] is 6.51% (active); in assay [9] it was 32.4%.
